# From PubChem BioAssay
# NS1 inh = influenza NS1 inhibition | Potency, µM (doses to about 46.1 µM) | 0.4% of 270,000 active; further: actives are rising curves; nearly all actives have a fitted effect of over 50% in size
#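 A cell-based growth assay was used: compounds that relieve NS1-induced slow growth of budding yeast raise OD600. Assay medium was yeast nitrogen base with ammonium sulphate and -URA supplement, pH 6.0, with 2% galactose.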
# Pf growth 48h = inhibits P. falciparum growth in the first generation, 48 h; 5.9% of 310,000 active; Potency, µM (top dose mostly 28.7 µM), usual class: inhibitors; P. falciparum luciferase growth in erythrocytes, 48 h; active means well fitted inhibition curve with a large enough effect; inconclusive means small, poorly fitted or top-dose-only effect, or another doubt; inactive means no such curve, though single readings can be large or run the other way
#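 First compound was added to culture medium, then infected red cells at 0.1% parasitemia and 2% hematocrit (final). After incubation at 37 C under 5% CO2, luciferase detection reagent was dispensed and light output recorded.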
# SARS PLpro yeast = inhibitors of SARS-CoV papain-like protease in yeast | S. cerevisiae expressing SARS-CoV PLpro, growth rescue | Potency, µM (highest dose often 32.9 µM), most hits filed as activators | 0.19% of 330,000 active; further: nearly all actives have a fitted effect of over 55% in size
# Pf growth 96h = P. falciparum growth inhibition at 96 hour, primary screen for plastid delayed-death inhibitors | P. falciparum luciferase reporter growth, 96 h | Potency, µM (doses to about 28.7 µM), actives largely listed as inhibitors | 6.9% of 320,000 active | AID 504834; active means well fitted inhibition curve with a large enough effect; inconclusive means small, poorly fitted or top-dose-only effect, or another doubt; inactive means no such curve, though single readings can be large or run the other way
#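 Two parasite generations (96 h, 37 C, 5% CO2) of compound exposure in infected erythrocytes (0.05% parasitemia, 2% hematocrit). Luciferase-reporter P. falciparum; decreased luminescence indicates inhibited growth, aimed at apicoplast-acting delayed death.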
# Hits are given with their value; – = inactive; ? = inconclusive; · = no result shown; [ ] = remark or other dose. Hits are enriched below; roughly 10% of the tested compounds scored in any of these assays. Unless noted, the call rests on the fitted dose curve.
SMILES,NS1 inh,Pf growth 48h,SARS PLpro yeast,Pf growth 96h
Cc1cc(C)cc(OC(C)C(=O)Nc2ccc(S(=O)(=O)Nc3cc(C)nc(C)n3)cc2)c1 (stereo unspecified),–,–,–,13µM
CCN(CC)CCN1C(=O)c2oc3ccc(F)cc3c(=O)c2C1c1ccncc1 (stereo unspecified),–,?,–,–
COc1ccc(S(=O)(=O)N2CCC(C(=O)Nc3ccccc3N3CCCC3)CC2)cc1OC,–,?,–,11.7µM
CC(=O)Oc1ccc2nc(/C=C/c3ccccc3)oc(=O)c2c1,–,–,–,?
Cc1ccc(C2C3=C(CC(C)(C)CC3=O)OC3=C2C(=O)CC(C)(C)C3)cc1,–,10.4µM,–,–
CC(NC(=S)Nc1ccc(Cl)cc1)C(c1ccccc1)N1CCOCC1 (stereo unspecified),–,?,–,10.4µM
CNC(=O)Cn1nc(-c2ccc(C)c(S(=O)(=O)N(C)C)c2)c2ccccc2c1=O,–,–,–,9.28µM
COc1ccc(NC(=O)C(Sc2ccccc2)c2ccccc2)c(OC)c1 (stereo unspecified),–,–,–,2.6µM
O=C(c1ccccc1)c1ccc(NCCCn2ccnc2)c([N+](=O)[O-])c1,–,?,–,12µM
COc1ccc(-n2c(C(C)n3nc(C)c([N+](=O)[O-])c3C)n[nH]c2=S)cc1 (stereo unspecified),–,–,–,?
Cc1[nH]c(C)c(S(=O)(=O)NCc2ccc(N(C)C)cc2)c1C(=O)N1CCCC1,–,–,?,–
CN(c1ccc(C(=O)NCCCn2ccnc2)cc1)S(C)(=O)=O,–,–,–,–
Cc1sc2ncnc(N3CCC(C(=O)Nc4nc(-c5cccs5)cs4)CC3)c2c1C,·,?,–,10µM
CCOc1ccc(-c2[nH]ncc2-c2ccccc2)c(O)c1,–,?,–,7.38µM
Cc1ccc2nc3c(c(Nc4ccc(O)cc4)c2c1)CCC3,–,2.3µM,–,–
CCN(CC)c1ccc(S(=O)(=O)N2CCOCC2)cc1NC(=O)COC(=O)c1cccnc1SC,·,?,–,–
Cc1nc(CS(=O)(=O)c2ccccn2)sc1C(=O)NNC(=O)c1ccc(Cl)cc1,–,–,–,–
C#CCOCCOCCOCCNc1nc(N2CCN(C(=O)CCCCCCCCCCNC(=O)Cn3cc(C[C@@H](C)O)nn3)CC2)nc(N2CCN(C(=O)CCCCCCCCCCNC(=O)[C@H](CO)n3cc(CCCSC)nn3)CC2)n1,·,0.15µM,–,0.15µM
COc1ccc2[nH]c(=O)c(CN(Cc3ccc(C)cc3)Cc3nnnn3CC3CCCO3)cc2c1 (stereo unspecified),–,?,–,8.28µM
COC(=O)c1cc(NC(=O)c2cc(-c3ccc(Cl)cc3)oc2C(F)(F)F)ccc1N1CCOCC1,?,12µM,–,?
CCC(C)Sc1ccc([C@H]2N[C@@](CC(C)C)(C(=O)OC)[C@H]3C(=O)N(C)C(=O)[C@@H]23)cc1 (stereo partly specified),·,?,–,?
CC(C)NC(=O)c1c2c(nc3ccccc13)CCCC2,–,–,–,–
Cc1ccc(S(=O)(=O)CCC(=O)NCc2ccccc2F)cc1,·,–,–,–
COc1cc(/C=C(\C#N)C(=O)Nc2cccnc2)ccc1OC(C)C,–,–,–,–
COc1cccc(S(=O)(=O)NCc2ccc(C(=O)N3CCN(c4ccccc4)CC3)cc2)c1,–,–,–,?
SMILES,NS1 inh,Pf growth 48h,SARS PLpro yeast,Pf growth 96h
C=C1CCC2C(C)(C)[C@H](O)CC[C@@]2(C)[C@@H]1COc1cc(=O)oc2ccccc12 (stereo partly specified),–,?,–,15µM
Oc1c(N=NC(=S)Nc2ccccc2F)c2ccccc2n1Cc1ccc(Cl)cc1,·,2.3µM,–,–
C=CCc1cccc2cc(C(=O)NNC(=O)CC#N)c(=O)oc12,–,–,–,–
Cc1cccc(C)c1NC(=O)CSc1nnc(-c2ccoc2C)n1C,–,–,–,9.3µM
CC(=O)N(/N=C/c1cccc(C)c1)c1nc(-c2ccc(Br)cc2)cs1,–,?,–,11.7µM
CNC(=S)N(Cc1ccco1)Cc1cc2cc(OC)ccc2[nH]c1=O,–,2.6µM,–,–
COc1ccc(C)cc1NC(=O)c1ccc2c(SCC(=O)O)c3c(nc2c1)CCCC3,–,?,–,8.3µM
COc1ccc(CNC(=O)c2cc3c(=O)n4cccc(C)c4nc3n(CC3CCCO3)c2=N)cc1 (stereo unspecified),–,?,–,5.2µM
Cc1cc(C)c2nc(C)cc(Nc3ccc(C(=O)NCCO)cc3)c2c1,–,10µM,–,12µM
COc1ccc(C(C(=O)NCc2ccccc2)N(C(=O)c2snc(C(N)=O)c2N)c2ccccc2OC)cc1OC (stereo unspecified),–,10µM,–,–
